The results in this text go back to paper PMC7862700, “An all-to-all approach to the identification of sequence-specific readers for epigenetic DNA modifications on cytosine”.

Common to all, as to assay: DAPPL (digital affinity profiling via proximity ligation, sequencing); 10 mM Tris-HCl pH 7.5, 50 mM NaCl, 1 mM DTT, 4% glycerol, room temperature, 30 min; GST-TFs on glutathione beads, 16-mer random dsDNA library, 0.1% formaldehyde crosslink after washing; high values mean tight binding
Holding throughout (details): protein: recombinant; tags: N-terminal GST; dsDNA, one strand shown

One test deals with T1, FLI1 (Homo sapiens, UniProt Q01543 1-452).
T1 sequence: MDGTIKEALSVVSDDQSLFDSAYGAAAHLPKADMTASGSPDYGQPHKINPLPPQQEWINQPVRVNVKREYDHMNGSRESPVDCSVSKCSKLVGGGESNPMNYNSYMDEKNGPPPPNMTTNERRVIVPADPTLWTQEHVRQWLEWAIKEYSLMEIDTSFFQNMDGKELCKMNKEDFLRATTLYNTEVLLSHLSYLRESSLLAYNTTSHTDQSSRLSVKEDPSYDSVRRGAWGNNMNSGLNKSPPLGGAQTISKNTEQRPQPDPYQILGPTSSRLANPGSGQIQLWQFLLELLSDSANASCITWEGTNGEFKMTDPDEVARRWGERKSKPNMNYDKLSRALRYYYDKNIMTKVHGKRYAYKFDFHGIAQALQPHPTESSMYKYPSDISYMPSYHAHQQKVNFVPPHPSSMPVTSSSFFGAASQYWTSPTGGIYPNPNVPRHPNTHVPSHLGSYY
The procedure, abridged: (§1)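 Beads coated with glutathione captured GST-fused human transcription factors that had been expressed in yeast, and the factors were then given DNA barcodes and pooled with a tag-only sample. The pools were incubated with 200 nmole of a random double-stranded 16-mer DNA library in Tris/NaCl/DTT/glycerol buffer for 30 min at room temperature, washed, crosslinked with 0.1% formaldehyde and proximity-ligated with BsaI/T4 ligase at 37 °C for 1 h. PCR amplification and Illumina NextSeq500 sequencing came last. Binding signal is each hexamer's read frequency for a factor divided by its frequency for the tag-only sample.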

The next test addresses T2, ELK1 (Homo sapiens, UniProt P19419 1-428).
T2 sequence: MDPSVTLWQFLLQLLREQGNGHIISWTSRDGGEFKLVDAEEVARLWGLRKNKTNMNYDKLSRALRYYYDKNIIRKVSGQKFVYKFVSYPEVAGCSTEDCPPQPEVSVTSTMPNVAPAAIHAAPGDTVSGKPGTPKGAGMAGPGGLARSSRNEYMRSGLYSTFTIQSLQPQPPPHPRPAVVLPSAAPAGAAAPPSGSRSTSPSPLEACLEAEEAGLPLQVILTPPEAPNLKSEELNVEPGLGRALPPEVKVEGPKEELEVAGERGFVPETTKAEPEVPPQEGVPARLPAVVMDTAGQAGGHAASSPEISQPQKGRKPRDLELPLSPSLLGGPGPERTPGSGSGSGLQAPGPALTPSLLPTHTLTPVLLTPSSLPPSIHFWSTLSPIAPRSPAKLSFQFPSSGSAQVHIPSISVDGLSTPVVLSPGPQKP
In outline: as §1

In a further test the target is T3, GABPA (Homo sapiens, UniProt Q06546 1-454).
T3 sequence: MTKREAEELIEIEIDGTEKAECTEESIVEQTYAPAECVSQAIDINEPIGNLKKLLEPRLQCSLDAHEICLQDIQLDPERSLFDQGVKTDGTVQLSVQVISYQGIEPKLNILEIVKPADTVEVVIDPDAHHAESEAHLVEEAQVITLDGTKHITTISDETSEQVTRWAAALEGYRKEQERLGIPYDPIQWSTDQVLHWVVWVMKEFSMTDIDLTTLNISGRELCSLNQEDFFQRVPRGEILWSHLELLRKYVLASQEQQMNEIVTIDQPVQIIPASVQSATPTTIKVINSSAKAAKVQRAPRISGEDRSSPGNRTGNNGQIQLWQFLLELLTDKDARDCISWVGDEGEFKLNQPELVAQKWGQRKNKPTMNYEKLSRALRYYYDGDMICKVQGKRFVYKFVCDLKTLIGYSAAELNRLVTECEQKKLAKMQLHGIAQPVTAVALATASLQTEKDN
In outline:
as §1

The target of the next test is T4, ERG (Homo sapiens, UniProt P11308 1-479).
T4 sequence: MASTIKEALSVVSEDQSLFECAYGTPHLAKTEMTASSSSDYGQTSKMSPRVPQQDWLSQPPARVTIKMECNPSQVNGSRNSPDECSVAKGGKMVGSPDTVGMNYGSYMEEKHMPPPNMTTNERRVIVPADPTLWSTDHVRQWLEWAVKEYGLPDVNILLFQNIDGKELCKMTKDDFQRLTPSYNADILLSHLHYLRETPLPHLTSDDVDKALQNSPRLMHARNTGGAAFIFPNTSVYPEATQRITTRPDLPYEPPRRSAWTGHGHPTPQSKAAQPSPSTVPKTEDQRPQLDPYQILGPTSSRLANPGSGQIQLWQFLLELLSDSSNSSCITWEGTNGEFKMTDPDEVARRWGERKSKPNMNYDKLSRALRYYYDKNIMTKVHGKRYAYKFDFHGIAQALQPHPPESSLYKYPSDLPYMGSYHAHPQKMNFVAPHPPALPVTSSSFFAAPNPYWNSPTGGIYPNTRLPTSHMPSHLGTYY
In outline: as §1

For another test, the target named is ELF1 (Homo sapiens, UniProt P32519 1-619). In outline: as §1
Another test deals with T5, EHF (Homo sapiens, UniProt Q9NZC4 1-300).
T5 sequence: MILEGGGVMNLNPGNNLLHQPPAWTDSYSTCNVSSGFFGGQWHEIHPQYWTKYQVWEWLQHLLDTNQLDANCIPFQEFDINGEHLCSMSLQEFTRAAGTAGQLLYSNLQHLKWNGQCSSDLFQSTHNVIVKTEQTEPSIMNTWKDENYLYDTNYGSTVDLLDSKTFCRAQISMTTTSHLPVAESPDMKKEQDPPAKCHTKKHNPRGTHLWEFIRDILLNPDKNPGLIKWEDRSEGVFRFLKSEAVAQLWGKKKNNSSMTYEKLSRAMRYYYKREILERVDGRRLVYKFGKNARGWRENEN
The procedure, abridged:
as §1

Another test addresses SPI1 (Homo sapiens, UniProt P17947 1-270). In outline: as §1
A further test concerns the target SPIB (Homo sapiens, UniProt Q01892 1-262). The procedure, abridged:
as §1

For a further test, the target named is T6, ELK3 (Homo sapiens, UniProt P41970 1-407).
T6 sequence: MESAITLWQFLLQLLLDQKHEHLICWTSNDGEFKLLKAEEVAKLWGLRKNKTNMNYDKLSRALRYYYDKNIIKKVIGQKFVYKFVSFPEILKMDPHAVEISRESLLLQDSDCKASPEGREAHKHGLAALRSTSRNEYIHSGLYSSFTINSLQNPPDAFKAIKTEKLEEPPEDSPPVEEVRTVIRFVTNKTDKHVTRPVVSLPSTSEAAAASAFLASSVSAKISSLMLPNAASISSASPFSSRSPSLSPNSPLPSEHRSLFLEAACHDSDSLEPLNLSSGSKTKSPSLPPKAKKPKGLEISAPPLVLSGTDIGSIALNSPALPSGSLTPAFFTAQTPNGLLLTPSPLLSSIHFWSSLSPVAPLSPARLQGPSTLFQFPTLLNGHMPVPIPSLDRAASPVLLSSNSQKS
In outline: as §1

Another test addresses T7, FEV (Homo sapiens, UniProt Q99581 1-238).
T7 sequence: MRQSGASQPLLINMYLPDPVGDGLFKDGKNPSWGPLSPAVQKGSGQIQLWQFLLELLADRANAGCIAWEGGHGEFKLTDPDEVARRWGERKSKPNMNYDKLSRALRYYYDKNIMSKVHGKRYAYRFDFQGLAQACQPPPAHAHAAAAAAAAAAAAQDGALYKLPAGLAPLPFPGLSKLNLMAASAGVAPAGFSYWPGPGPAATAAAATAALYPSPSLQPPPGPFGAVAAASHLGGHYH
The procedure, abridged: as §1

A further test addresses ETV5 (Homo sapiens, UniProt P41161 1-510). The procedure, abridged:
as §1

The target of a further test is ELF4 (Homo sapiens, UniProt Q99607 1-663). The procedure, abridged:
as §1

Another test deals with ETV1 (Homo sapiens, UniProt P50549 1-477). The procedure, abridged:
as §1

In a further test the target is T8, ERF (Homo sapiens, UniProt P50548 1-548).
T8 sequence: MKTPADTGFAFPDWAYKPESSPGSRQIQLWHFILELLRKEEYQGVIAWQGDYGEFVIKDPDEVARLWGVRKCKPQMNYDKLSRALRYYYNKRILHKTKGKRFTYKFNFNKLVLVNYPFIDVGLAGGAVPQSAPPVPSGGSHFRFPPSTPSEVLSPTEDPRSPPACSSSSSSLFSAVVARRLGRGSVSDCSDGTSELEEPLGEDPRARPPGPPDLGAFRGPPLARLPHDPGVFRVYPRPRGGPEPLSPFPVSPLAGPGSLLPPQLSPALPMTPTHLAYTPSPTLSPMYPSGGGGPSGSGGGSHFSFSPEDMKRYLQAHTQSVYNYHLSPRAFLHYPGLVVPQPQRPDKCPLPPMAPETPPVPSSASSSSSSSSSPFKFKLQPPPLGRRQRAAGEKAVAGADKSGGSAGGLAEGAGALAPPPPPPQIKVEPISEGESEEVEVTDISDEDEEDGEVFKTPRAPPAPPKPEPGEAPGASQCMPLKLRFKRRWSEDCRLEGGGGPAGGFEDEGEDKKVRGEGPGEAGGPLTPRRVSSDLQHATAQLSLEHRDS
In outline:
as §1

The next test concerns the target T9, ETV3L (Homo sapiens, UniProt Q6ZN32 1-361).
T9 sequence: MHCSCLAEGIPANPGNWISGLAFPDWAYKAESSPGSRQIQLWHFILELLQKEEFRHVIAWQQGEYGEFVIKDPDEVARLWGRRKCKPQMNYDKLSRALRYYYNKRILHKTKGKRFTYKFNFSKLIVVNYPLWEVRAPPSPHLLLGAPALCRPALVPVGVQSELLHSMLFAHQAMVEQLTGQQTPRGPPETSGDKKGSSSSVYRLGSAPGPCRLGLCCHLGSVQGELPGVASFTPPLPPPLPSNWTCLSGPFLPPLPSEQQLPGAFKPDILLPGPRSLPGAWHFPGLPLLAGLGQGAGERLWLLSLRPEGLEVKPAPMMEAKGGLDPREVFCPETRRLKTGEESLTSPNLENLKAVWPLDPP
In outline: as §1

For the next test, the target named is T10, ETS2 (Homo sapiens, UniProt P15036 1-469).
T10 sequence: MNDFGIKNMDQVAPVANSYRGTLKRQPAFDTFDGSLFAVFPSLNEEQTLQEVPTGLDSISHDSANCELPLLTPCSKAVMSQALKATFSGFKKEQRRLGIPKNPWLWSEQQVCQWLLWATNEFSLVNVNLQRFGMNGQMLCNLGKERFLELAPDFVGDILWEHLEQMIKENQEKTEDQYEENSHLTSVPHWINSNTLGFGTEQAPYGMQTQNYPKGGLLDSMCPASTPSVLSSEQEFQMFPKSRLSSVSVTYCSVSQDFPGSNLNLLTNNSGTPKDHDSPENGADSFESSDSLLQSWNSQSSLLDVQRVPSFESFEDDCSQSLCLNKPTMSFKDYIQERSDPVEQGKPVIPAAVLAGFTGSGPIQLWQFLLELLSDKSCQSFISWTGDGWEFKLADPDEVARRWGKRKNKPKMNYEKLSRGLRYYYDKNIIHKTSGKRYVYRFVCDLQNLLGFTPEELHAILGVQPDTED
In outline:
as §1

In a further test the target is T11, ELF5 (Homo sapiens, UniProt Q9UKW6-2 1-255).
T11 sequence: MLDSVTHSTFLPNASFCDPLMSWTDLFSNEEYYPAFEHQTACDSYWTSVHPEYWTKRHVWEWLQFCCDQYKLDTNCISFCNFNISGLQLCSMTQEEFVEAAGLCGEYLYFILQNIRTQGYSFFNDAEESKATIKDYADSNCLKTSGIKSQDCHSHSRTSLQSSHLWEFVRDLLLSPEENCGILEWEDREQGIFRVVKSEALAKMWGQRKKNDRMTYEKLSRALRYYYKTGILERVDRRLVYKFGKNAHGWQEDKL
In outline:
as §1

The next test concerns the target T12, ETV3 (Homo sapiens, UniProt P41162-2 1-143).
T12 sequence: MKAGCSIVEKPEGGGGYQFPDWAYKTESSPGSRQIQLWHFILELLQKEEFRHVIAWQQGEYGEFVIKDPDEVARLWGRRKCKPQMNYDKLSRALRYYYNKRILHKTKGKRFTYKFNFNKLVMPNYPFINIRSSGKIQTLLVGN
In outline: as §1

Sequence of SPIB (Q01892 whole entry): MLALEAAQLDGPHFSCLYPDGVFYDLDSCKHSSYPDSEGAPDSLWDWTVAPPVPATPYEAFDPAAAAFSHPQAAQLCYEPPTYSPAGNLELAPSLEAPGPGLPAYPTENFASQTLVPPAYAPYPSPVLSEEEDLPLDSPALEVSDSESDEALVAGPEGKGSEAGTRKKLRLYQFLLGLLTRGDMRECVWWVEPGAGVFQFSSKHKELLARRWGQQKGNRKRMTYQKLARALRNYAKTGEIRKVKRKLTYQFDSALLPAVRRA
Sequence of ELF4 (Q99607 whole entry): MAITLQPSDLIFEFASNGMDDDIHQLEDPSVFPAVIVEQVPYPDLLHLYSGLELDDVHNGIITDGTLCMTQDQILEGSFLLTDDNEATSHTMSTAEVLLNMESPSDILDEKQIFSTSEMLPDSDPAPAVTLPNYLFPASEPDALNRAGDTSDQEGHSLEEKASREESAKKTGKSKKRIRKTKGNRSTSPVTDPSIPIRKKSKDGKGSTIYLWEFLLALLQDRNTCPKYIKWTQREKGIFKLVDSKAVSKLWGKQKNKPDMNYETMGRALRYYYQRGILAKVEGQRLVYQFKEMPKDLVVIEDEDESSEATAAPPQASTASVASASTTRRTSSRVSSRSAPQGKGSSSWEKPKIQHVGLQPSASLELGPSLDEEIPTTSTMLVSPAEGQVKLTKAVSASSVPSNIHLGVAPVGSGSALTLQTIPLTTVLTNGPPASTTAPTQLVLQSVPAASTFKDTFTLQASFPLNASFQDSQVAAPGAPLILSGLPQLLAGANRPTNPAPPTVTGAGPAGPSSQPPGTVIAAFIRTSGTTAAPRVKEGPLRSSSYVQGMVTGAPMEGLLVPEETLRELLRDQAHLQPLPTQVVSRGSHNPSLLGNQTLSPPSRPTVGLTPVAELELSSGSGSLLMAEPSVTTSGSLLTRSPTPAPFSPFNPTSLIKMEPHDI
Sequence of ETV1 (P50549 whole entry): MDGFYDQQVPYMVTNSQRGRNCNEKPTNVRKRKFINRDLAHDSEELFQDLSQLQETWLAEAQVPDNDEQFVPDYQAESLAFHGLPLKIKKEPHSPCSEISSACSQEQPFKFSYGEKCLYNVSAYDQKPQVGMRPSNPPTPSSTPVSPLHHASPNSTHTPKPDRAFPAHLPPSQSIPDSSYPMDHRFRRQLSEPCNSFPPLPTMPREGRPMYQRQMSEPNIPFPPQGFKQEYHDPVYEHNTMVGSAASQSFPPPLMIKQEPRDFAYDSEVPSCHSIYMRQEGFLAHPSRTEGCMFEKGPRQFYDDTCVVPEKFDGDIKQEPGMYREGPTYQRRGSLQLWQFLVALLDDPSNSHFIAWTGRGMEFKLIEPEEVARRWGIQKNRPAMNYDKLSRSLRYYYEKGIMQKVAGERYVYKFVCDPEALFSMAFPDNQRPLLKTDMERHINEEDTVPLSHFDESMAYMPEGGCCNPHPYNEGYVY
Sequence of ELF1 (P32519 whole entry): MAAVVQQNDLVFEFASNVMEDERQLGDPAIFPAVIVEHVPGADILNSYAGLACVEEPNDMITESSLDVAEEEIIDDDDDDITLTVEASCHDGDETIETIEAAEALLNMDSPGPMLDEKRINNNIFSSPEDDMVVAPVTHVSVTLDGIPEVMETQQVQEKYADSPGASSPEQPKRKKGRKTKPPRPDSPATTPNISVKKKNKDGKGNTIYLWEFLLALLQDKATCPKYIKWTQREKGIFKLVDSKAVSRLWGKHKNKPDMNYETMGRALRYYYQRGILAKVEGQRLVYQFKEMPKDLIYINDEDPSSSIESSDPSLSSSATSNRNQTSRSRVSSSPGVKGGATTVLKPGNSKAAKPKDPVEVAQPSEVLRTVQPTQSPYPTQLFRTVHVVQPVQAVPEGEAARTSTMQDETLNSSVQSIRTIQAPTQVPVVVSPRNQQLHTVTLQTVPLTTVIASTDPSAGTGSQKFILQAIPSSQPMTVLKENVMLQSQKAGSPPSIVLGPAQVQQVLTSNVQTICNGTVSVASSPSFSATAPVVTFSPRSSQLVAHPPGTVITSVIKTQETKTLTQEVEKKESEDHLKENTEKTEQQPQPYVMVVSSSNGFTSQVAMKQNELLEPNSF
Sequence of ETV5 (P41161 whole entry): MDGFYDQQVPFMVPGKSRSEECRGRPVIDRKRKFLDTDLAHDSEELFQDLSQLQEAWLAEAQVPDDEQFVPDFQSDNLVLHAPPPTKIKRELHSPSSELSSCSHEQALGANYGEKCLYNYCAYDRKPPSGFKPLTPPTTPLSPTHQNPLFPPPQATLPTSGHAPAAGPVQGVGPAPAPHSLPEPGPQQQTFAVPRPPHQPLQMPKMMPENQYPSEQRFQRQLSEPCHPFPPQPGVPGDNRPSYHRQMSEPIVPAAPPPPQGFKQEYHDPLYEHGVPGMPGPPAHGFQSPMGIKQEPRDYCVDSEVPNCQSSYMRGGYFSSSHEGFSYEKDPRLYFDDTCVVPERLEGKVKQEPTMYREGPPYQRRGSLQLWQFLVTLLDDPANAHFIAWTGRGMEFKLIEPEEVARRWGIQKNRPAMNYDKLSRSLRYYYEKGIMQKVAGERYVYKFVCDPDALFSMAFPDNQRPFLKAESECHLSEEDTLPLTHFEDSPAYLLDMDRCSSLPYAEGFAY

For the sequence GCAATT, the binding signal with FLI1 was 1.17 fold enrichment (6-mer frequency, TF over GST control); with ELK1, 1.15 fold enrichment (6-mer frequency, TF over GST control); with GABPA it was 1.14 fold enrichment (6-mer frequency, TF over GST control); in the test with ERG it was 1.02 fold enrichment (6-mer frequency, TF over GST control); with ELF1, 1.06 fold enrichment (6-mer frequency, TF over GST control); in the test with EHF, 1.09 fold enrichment (6-mer frequency, TF over GST control). In addition, the binding signal was 1.23 fold enrichment (6-mer frequency, TF over GST control) with SPI1; 1.21 fold enrichment (6-mer frequency, TF over GST control) with SPIB; 1.05 fold enrichment (6-mer frequency, TF over GST control) with ELK3; 1.14 fold enrichment (6-mer frequency, TF over GST control) with FEV; 1.12 fold enrichment (6-mer frequency, TF over GST control) with ETV5; 1.12 fold enrichment (6-mer frequency, TF over GST control) with ELF4. The binding signal in the test with ETV1 is 1.06 fold enrichment (6-mer frequency, TF over GST control); with ERF it was 1.2 fold enrichment (6-mer frequency, TF over GST control); with ETV3L, 1.08 fold enrichment (6-mer frequency, TF over GST control); with ETS2, 1.09 fold enrichment (6-mer frequency, TF over GST control); in the test with ELF5 it was 1.08 fold enrichment (6-mer frequency, TF over GST control); in the test with ETV3, 1.18 fold enrichment (6-mer frequency, TF over GST control).
